# Publication PMC7862700, “An all-to-all approach to the identification of sequence-specific readers for epigenetic DNA modifications on cytosine”
# Legend:
# Assay in all cases: DAPPL (digital affinity profiling via proximity ligation, sequencing); 10 mM Tris-HCl pH 7.5, 50 mM NaCl, 1 mM DTT, 4% glycerol, room temperature, 30 min; GST-TFs on glutathione beads, 16-mer random dsDNA library, 0.1% formaldehyde crosslink after washing; high values mean tight binding
# Conditions in all cases: protein: recombinant; tags: N-terminal GST; dsDNA, one strand shown
# ELK1 = biological target: T1, ELK1 (Homo sapiens, UniProt P19419 1-428)
# T1 sequence: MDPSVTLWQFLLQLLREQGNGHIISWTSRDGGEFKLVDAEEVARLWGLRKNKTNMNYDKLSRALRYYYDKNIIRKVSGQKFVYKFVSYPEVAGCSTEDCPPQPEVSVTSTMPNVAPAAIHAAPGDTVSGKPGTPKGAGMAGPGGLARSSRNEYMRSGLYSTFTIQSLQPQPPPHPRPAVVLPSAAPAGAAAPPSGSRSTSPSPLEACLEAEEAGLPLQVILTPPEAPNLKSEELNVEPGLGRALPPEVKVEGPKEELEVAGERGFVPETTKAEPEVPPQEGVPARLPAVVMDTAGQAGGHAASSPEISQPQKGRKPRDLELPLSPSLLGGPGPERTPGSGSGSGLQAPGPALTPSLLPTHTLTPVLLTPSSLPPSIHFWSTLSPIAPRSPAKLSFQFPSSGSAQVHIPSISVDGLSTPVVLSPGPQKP
# Method in brief: (§1)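 Pools were built from human transcription factors expressed in yeast as GST fusions, captured on glutathione beads and DNA-barcoded, along with a tag-only sample. Incubation with 200 nmole of a 16-mer random double-stranded DNA library lasted 30 min at room temperature in Tris/NaCl/DTT/glycerol buffer, and was followed by washing, 0.1% formaldehyde crosslinking, proximity ligation, PCR amplification and Illumina NextSeq500 sequencing. Binding signal is the quotient of each hexamer's read frequency for a factor and its frequency for the tag-only sample.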
# GABPA = biological target: T2, GABPA (Homo sapiens, UniProt Q06546 1-454)
# T2 sequence: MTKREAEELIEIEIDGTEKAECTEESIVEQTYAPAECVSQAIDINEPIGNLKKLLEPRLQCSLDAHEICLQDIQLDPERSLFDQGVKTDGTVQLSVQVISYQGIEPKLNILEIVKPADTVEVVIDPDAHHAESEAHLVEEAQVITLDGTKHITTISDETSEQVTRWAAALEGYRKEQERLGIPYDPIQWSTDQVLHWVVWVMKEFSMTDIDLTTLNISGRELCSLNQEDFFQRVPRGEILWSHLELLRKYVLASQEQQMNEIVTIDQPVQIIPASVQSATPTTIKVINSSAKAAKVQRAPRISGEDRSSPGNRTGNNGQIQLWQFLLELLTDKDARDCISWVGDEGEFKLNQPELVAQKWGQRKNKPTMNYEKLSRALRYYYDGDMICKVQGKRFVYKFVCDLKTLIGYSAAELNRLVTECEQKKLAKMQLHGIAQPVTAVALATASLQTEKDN
# Method in brief: as §1
# ERG = biological target: T3, ERG (Homo sapiens, UniProt P11308 1-479)
# T3 sequence: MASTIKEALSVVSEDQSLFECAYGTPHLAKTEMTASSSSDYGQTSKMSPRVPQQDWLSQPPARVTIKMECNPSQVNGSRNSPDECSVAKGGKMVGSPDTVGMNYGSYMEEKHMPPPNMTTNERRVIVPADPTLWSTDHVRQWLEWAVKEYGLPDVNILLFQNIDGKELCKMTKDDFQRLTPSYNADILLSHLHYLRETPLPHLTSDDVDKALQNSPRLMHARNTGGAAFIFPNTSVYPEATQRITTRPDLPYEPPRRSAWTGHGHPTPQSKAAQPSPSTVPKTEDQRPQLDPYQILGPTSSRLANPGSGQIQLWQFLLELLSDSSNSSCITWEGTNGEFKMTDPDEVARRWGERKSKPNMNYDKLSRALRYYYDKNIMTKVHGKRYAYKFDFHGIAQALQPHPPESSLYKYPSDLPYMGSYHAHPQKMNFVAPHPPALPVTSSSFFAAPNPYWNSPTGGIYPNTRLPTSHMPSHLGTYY
# Method in brief: as §1
# EHF = biological target: T4, EHF (Homo sapiens, UniProt Q9NZC4 1-300)
# T4 sequence: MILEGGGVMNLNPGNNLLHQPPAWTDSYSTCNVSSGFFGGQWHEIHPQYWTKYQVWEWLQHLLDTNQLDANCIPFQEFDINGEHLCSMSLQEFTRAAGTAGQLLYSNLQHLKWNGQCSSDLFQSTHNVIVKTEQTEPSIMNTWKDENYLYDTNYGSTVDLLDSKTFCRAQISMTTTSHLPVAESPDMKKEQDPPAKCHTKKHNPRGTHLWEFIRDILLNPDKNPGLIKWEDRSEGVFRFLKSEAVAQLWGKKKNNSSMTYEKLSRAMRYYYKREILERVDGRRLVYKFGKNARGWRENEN
# Method in brief: as §1
# SPIB = SPIB (Homo sapiens, UniProt Q01892 1-262)
# Chain of SPIB (Q01892 whole entry): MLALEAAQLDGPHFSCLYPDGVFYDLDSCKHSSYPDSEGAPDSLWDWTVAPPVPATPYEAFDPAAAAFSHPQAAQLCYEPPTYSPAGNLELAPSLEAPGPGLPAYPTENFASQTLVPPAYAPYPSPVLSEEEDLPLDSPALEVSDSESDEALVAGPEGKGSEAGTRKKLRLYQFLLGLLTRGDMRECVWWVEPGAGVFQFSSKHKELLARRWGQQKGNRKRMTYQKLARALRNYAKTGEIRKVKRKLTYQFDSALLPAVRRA
# Method in brief: as §1
# ELK4 = biological target: T5, ELK4 (Homo sapiens, UniProt P28324-2 1-405)
# T5 sequence: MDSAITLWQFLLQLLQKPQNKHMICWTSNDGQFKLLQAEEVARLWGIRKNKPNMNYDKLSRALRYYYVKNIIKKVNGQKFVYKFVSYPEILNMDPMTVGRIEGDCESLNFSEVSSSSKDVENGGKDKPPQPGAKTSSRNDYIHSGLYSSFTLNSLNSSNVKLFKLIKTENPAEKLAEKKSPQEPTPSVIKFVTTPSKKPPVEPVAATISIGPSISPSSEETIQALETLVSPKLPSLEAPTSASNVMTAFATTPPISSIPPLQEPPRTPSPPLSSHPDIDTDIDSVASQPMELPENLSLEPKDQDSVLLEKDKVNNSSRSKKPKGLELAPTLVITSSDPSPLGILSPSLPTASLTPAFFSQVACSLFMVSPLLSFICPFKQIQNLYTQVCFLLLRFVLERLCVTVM
# Method in brief: as §1
# ETV2 = biological target: T6, ETV2 (Homo sapiens, UniProt O00321 1-342)
# T6 sequence: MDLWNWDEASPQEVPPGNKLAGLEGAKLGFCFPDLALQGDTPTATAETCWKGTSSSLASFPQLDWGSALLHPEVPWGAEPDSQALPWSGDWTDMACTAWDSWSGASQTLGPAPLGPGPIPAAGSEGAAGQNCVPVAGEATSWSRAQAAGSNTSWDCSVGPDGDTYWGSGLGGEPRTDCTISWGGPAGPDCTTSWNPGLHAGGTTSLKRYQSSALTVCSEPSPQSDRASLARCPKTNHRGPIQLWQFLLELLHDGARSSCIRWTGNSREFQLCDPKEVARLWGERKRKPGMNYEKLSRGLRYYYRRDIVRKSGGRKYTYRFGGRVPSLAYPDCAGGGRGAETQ
# Method in brief: as §1
# ETV1 = ETV1 (Homo sapiens, UniProt P50549 1-477)
# Chain of ETV1 (P50549 whole entry): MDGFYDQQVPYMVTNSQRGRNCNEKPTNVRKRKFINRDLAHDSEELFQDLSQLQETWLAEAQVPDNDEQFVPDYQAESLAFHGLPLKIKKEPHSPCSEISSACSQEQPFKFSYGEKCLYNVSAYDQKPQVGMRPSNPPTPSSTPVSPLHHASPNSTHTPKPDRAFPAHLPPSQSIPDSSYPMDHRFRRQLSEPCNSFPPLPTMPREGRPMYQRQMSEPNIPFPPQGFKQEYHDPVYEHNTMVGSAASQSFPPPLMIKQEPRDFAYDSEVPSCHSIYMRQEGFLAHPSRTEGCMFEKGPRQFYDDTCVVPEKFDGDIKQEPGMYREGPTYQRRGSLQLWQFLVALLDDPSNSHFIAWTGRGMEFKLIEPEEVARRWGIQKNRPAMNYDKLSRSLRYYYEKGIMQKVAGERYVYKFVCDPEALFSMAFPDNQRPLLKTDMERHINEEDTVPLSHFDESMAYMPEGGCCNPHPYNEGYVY
# Method in brief: as §1
# ERF = biological target: T7, ERF (Homo sapiens, UniProt P50548 1-548)
# T7 sequence: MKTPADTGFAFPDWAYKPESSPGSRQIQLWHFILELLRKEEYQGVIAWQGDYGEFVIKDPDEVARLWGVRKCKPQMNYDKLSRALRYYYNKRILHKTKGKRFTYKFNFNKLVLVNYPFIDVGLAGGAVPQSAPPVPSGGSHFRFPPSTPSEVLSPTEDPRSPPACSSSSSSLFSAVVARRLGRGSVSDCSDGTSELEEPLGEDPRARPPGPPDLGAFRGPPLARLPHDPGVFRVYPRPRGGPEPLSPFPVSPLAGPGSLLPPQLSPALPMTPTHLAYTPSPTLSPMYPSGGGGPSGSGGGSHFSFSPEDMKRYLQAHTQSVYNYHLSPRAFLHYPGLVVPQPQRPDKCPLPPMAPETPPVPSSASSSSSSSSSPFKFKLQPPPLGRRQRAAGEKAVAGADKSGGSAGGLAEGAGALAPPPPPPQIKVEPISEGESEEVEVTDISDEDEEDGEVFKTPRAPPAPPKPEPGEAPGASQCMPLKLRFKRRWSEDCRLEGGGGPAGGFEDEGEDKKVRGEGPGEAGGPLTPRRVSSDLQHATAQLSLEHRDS
# Method in brief: as §1
# ETV3L = biological target: T8, ETV3L (Homo sapiens, UniProt Q6ZN32 1-361)
# T8 sequence: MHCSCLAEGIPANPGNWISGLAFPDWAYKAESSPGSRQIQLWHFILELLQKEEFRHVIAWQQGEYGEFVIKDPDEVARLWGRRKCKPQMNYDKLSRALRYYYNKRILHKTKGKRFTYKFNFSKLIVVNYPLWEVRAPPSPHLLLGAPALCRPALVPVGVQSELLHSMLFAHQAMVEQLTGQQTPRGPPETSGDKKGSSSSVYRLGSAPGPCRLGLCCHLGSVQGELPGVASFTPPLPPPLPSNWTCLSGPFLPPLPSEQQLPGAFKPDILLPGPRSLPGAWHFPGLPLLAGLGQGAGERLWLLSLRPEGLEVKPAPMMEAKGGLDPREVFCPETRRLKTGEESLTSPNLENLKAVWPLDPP
# Method in brief: as §1
# ETV7 = biological target: T9, ETV7 (Homo sapiens, UniProt Q9Y603 1-341)
# T9 sequence: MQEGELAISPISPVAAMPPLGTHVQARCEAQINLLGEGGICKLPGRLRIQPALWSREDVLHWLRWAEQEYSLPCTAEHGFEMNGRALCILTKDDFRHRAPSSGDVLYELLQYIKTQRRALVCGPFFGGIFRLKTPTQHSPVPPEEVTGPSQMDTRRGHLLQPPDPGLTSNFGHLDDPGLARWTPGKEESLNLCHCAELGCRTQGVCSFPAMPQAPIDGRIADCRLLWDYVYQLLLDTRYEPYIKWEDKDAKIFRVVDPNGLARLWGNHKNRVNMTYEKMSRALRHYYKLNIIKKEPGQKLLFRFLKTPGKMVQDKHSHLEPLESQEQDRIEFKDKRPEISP
# Method in brief: as §1
# ELF5 = biological target: T10, ELF5 (Homo sapiens, UniProt Q9UKW6-2 1-255)
# T10 sequence: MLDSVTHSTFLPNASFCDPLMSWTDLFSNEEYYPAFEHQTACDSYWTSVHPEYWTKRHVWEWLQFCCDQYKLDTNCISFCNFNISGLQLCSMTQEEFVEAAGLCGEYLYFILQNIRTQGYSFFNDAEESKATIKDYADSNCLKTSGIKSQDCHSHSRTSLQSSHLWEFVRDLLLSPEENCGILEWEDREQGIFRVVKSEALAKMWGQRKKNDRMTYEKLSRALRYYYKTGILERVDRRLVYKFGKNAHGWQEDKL
# Method in brief: as §1
sequence,measurement,setting,value
GATTGC,binding signal,ELK1,"1.06 fold enrichment (6-mer frequency, TF over GST control)"
same,binding signal,GABPA,"1.04 fold enrichment (6-mer frequency, TF over GST control)"
same,binding signal,ERG,"1.01 fold enrichment (6-mer frequency, TF over GST control)"
same,binding signal,EHF,"1.02 fold enrichment (6-mer frequency, TF over GST control)"
same,binding signal,SPIB,"1.05 fold enrichment (6-mer frequency, TF over GST control)"
same,binding signal,ELK4,"1.04 fold enrichment (6-mer frequency, TF over GST control)"
same,binding signal,ETV2,"1.09 fold enrichment (6-mer frequency, TF over GST control)"
same,binding signal,ETV1,"1.02 fold enrichment (6-mer frequency, TF over GST control)"
same,binding signal,ERF,"1.02 fold enrichment (6-mer frequency, TF over GST control)"
same,binding signal,ETV3L,"1.02 fold enrichment (6-mer frequency, TF over GST control)"
same,binding signal,ETV7,"1.03 fold enrichment (6-mer frequency, TF over GST control)"
same,binding signal,ELF5,"1 fold enrichment (6-mer frequency, TF over GST control)"
